# Screens deposited in PubChem BioAssay by National Center for Advancing Translational Sciences (NCATS).
# CtBP-E1A blk: inhibitors of CtBP/E1A interaction; AlphaScreen GST-E1A/His-CtBP binding, 1536-well; hits give low values; activity change, % (no concentration beside the values); hit rate 0.49% among 340,000; AID 651724; in the data active means activity change below about -65%; inconclusive means mostly about -30% to -63%
#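 Homogeneous bead-based format: GST-tagged E1A captured on glutathione donor beads, His-tagged CtBP on nickel acceptor beads; compounds precede bead addition by 2 h at 37 °C.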
# Six1-Eya2 blk: Six1/Eya2 interaction inhibition | AlphaScreen GST-Six1/His-Eya2 binding, biochemical; hits give low values | activity change, % (test concentration not listed) | hit rate 0.56% among 360,000 | Q15475+O00167 | AID 651725; in the data active means activity change below about -65%; inconclusive means mostly about -30% to -63%
#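 Homogeneous AlphaScreen proximity assay pairing GST-Six1 with His-tagged Eya2 (added as 5X mix: 250 nM and 500 nM) in 50 mM Tris pH 8.0, 300 mM NaCl, 1 mM TCEP. Glutathione donor and nickel acceptor beads; 1 h, 37 °C, dark.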
# Eya2 phos inh: inhibitors of human Eya2 phosphatase activity; Potency, µM (doses to about 76.9 µM), for the others: at the highest dose activity, negative = inhibition, hits mostly inhibitors; AID 488837; recombinant Eya2, OMFP fluorescence dephosphorylation (OMFP is methylfluorescein phosphate); O00167; hit rate 0.006% among 330,000; further: potency means the concentration at half of the fitted maximal effect
#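 Eya2 (0.2 uM) preincubated 10 min at ambient with compound, then OMFP substrate added at 50 uM; 10 min reaction in 50 mM HEPES pH 7.5, 50 mM NaCl, 5 uM MgCl2, 0.05% BSA, 1 mM DTT. Fluorescence read at Ex 485/Em 525 nm.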
# JMJD2E inh: blocks human JMJD2E demethylase activity; B2RXH2; JMJD2E catalytic domain, FDH-coupled NADH fluorescence (FDH is formaldehyde dehydrogenase); Potency, µM (titrated, usually from 57.1 µM), for inactives: at the top dose activity change, negative = inhibition, hits mostly inhibitors; hit rate 1.6% among 230,000; AID 2147; active means well fitted inhibition curve with a large enough effect, not every such curve was filed as active; inconclusive means small, poorly fitted or top-dose-only effect, or another doubt; inactive means no such curve, though single readings can be large or run the other way;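 further: potency means the concentration at half of the fitted maximal effect; 0% = wells with enzyme and -100% = buffer wells without enzyme; nearly all actives have a fitted effect of over 50% in size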
# Target sequence (B2RXH2 1-337 limits assumed): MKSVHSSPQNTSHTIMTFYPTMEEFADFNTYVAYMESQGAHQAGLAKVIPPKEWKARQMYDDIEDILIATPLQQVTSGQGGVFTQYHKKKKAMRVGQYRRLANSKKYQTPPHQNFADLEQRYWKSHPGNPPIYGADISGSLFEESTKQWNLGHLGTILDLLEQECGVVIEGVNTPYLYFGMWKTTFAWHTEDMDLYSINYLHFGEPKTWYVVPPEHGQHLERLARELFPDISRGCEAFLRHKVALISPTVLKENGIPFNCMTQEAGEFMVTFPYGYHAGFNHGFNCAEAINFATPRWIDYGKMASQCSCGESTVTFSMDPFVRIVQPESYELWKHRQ
# GALK inh: blocks human galactokinase activity. hit rate 0.007% among 270,000. Purified GALK, Kinase-Glo residual ATP luminescence. Potency, µM (highest dose often 57.5 µM), for inactives: top-dose activity change, negative = inhibition, actives largely listed as inhibitors; further: potency means the concentration at half of the fitted maximal effect
#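 GALK at 5 nM final was combined with compound, 35 uM ATP and 100 uM galactose in HEPES pH8.0 with MgCl2 and DTT. The reaction ran one hour at room temperature before luminescent ATP detection.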
# Anesthetic bind: binds horse apoferritin like a general anesthetic. P02791. apoferritin/1-aminoanthracene competitive binding, fluorescence. Potency, µM (titrated, usually from 77.5 µM), inactives show at the highest dose activity change, negative = displacement, hits mostly inhibitors. hit rate 0.074% among 350,000; further: potency means the concentration at half of the fitted maximal effect; nearly all actives have a fitted effect of over 20% in size
# Target sequence (P02791 2-175 limits assumed): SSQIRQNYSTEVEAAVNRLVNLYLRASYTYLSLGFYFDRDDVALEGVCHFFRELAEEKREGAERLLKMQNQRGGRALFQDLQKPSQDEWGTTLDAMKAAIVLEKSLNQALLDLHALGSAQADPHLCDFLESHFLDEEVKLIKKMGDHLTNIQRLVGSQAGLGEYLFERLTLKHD
#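 Horse-spleen apoferritin (10 uM) in 50% saturated 1-aminoanthracene in PBS was incubated 10 min at room temperature with compound. Fluorescence (ex 380, em 535 nm) was normalized to free and bound 1-AMA, with concentration-response fitted by a four-parameter Hill equation.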
# An asterisk follows results filed as active; i = inactive; ? = inconclusive; nt = no result shown; ! = repeats disagree; [ ] = another dose, or the depositor's remark. The sample as a whole holds a higher share of hits than the screen did. Unless noted, the call rests on the fitted dose curve; in most records, active means well fitted curve in the direction sought with a large enough effect; inconclusive means small, poorly fitted or top-dose-only effect, or another doubt; inactive means no such curve, though single readings can be large; an effect the other way counts as inactive or inconclusive. Unless noted, on the % scale 0 is the no-effect control and ±100 the full control effect.
SMILES,CtBP-E1A blk,Six1-Eya2 blk,Eya2 phos inh,JMJD2E inh,GALK inh,Anesthetic bind
CCOC(=O)c1c(C)[nH]c(C)c1S(=O)(=O)NCC(=O)Nc1ccc(CC)cc1,nt,nt,nt,nt,nt,7%
CCOC(=O)/C=C(\C)Sc1cc(O)c2ccccc2c1O,nt,?,-1%,3.5µM*,?,-17%
Cc1cc(C)n2nc(CNC(=O)c3c(F)cccc3F)nc2n1,nt,nt,nt,nt,nt,-2%
CC(=O)OC1CCC2(C)C(CCC3(C)C2C(=O)C=C2C4CC(C)(C(=O)OCCN5CCCCC5)CCC4(C)CCC23C)C1(C)C (stereo not given),nt,nt,nt,1%,nt,nt
O=C(N/N=C/c1ccccc1O)C1CC(=O)N(c2ccc(F)cc2)C1 (stereo not given),?,-70*,?,nt,1%,-3%
CC(C)(C)NC(=O)CCN(/N=C/c1ccncc1)C1=NS(=O)(=O)c2ccccc21,-82*,-68*,-3%,nt,-2%,-7%
CSCC[C@H](NC(=O)[C@H](Cc1ccccc1)NC[C@@H](NC[C@@H](N)CS)C(C)C)C(=O)O,nt,nt,nt,nt,nt,-9%
CCSc1nnc(NC(=O)c2cnccn2)s1,1,-1,-2%,3%,1%,-8%
CCOc1ccc2nc3cc(N=Nc4ccc(N)nc4N)ccc3c(N)c2c1,-76*,?,nt,nt,nt,nt
C[C@@H](O)C(N)C(=O)O (stereo not given in full),nt,nt,nt,nt,nt,0%
CC(NC(=O)Cn1ccsc1=N)C12CC3CC(CC(C3)C1)C2 (stereo not given),2,-3,1%,2%,2%,-22%
CCCCOP(=O)(c1ccc(N(C)C)cc1)C(O)c1ccncc1 (stereo not given),8,11,15%[15.4 µM],22µM*,1%,-4%
CC1CCN(C2=C(NS(=O)(=O)c3ccc(Br)cc3)C(=O)c3ccccc3C2=O)CC1,nt,-84*,-5%,nt,1%,-11%
CO[C@@]1(NC(=O)Cc2cccs2)C(=O)N2C(C(=O)O)=C(COC(N)=O)CS[C@@H]21,-22,2,5%,32µM*,-2%,12%
Clc1nssc1=Nc1ccccc1,-8,2,12%,10µM*,4%,-16%
Fc1ccc(CNc2ccc(N3CCN(Cc4ccccc4)CC3)cc2)cc1,-74*,-72*,-8%,nt,-5%,?
Cc1ccc(C2=NN(C3=NN=C(N)Cc4ncnn43)C(O)(C(F)(F)F)C2)cc1 (stereo not given),nt,?,0%,?,-1%,-7%
Cc1ccc(-c2cc(C(=O)NC3=NCCS3)c3cc(Br)ccc3n2)o1,nt,nt,-9%,8.9µM*,1%,-6%
Cc1ccc(NC(=O)CSc2cc(=O)n(C)c3ccc(Cl)cc23)c(Br)c1,nt,nt,nt,nt,nt,-2%
COc1ccc(-c2nc(-c3ccccc3)c(-c3cccs3)[nH]2)cc1OC,7,?,0%,?,-4%,4%
O=C(Cn1cnc2c(oc3ccccc32)c1=O)Nc1ccc(F)cc1F,nt,nt,nt,nt,nt,382%
CCOc1ccc(C(=O)N/N=C/c2cccc3cccnc23)cc1,-98*,-92*,22%,?,2%,-21%
CC(C)C[C@@H](C(=O)N[C@@H](Cc1c[nH]c2ccccc12)C(N)=O)N1C[C@]2(CCCN2C(=O)[C@H](Cc2ccccc2)NC(=O)[C@H](Cc2ccccc2)NC(=O)[C@H](CCC(N)=O)NC(=O)[C@H](CCC(N)=O)NC(=O)[C@@H]2CCCN2C(=O)[C@H](CCCCN)NC(=O)[C@@H]2CCCN2C(=O)[C@@H](N)CCCNC(=N)N)CC1=O,nt,nt,nt,nt,nt,-9%
C[C@@H]1[C@H]2CC[C@@H]3[C@@H]4CC=C5C[C@@H](N(C)C)CC[C@]5(C)[C@@H]4CC[C@@]32CN1C,nt,nt,nt,1%[25.5 µM],nt,2%[29.3 µM]
O=C1c2c(O)ccc(O)c2C(=O)c2c(NCCNCCO)ccc(NCCNCCO)c21,-82*,-85*!,-1%,22µM*!,nt,?
SMILES,CtBP-E1A blk,Six1-Eya2 blk,Eya2 phos inh,JMJD2E inh,GALK inh,Anesthetic bind
COc1nccnc1NS(=O)(=O)c1ccc(NCc2cc(Br)ccc2O)cc1,-73*,-77*,-5%,nt,-5%,2%
CC(=NNC(=S)N1CC2CCC(CC2)C1)c1ccccn1,-14,-14,nt,nt,nt,nt
Cc1ccc(C(C)C)c(OCc2ccc(C(=O)N/N=C/c3ccc(O)c(O)c3)cc2)c1,-3,-20,-13%,5%,0%,?
O=C1NC(=Nc2ccccc2)S/C1=C\C=C\c1ccco1,-10,?,1%,-3%,0%,-21%
Brc1ccc(-c2cn3nc4c(nc3n2)CCCC4)cc1,27,14,-17%,?,0%,137%
CC(C)NC(=S)N/N=C/c1cc(Br)ccc1O,-89*,-82*,-12%,25µM*,2%,52%
O=C(CO)[C@@H](O)C(O)[C@@H](O)CO (stereo not given in full),nt,nt,nt,nt,nt,7%
CCC(Oc1ccccc1)C(=O)Nc1ncc([N+](=O)[O-])s1 (stereo not given),nt,2,11%,11%,-1%,-17%
c1ccc(-c2nnc(-c3ccccn3)nn2)nc1,-91*,-79*,nt,nt,nt,nt
COc1ccc(NC(=O)CC2Sc3ncnn3C2=O)cc1 (stereo not given),3,-10,4%,2µM*,-1%,-11%
O=C1NN(c2ccc(Cl)c(Cl)c2)C(=O)/C1=C/c1ccc(-c2ccccc2C(=O)O)o1,-72*,?,3%,nt,nt,2%
COc1ccc(-c2[nH]c(-c3cccc(OC)c3)nc2SCC(=O)Nc2ccc3c(c2)OCO3)cc1,nt,nt,nt,nt,nt,61%
NC(COCc1ccccc1)c1csc(Nc2ccccn2)n1 (stereo not given),-90*,-89*,nt,nt,nt,nt
CCN(CC)S(=O)(=O)c1cccc(NC(=O)c2ccc(-n3nc(C)cc3C)cc2)c1,-70*,-6,1%,-7%,1%,-22%
COc1ccc(C(=O)c2ccccc2)c(O)c1,22,11,2%,9%,1%,-11%
COc1cc(/C=N/N(C)C2=NS(=O)(=O)c3ccccc32)cc(OC)c1OC,-92*,-83*,12%,nt,nt,45%
Cc1cc(NS(=O)(=O)c2ccc(NC(=O)c3ccc(Cl)nc3)cc2)nc(C)n1,-8,4,nt,nt,nt,nt
O=[N+]([O-])c1ccc(O)c(/C=N/Nc2nc3ccccc3[nH]2)c1,-97*,-92*,-3%,?,-3%,4%
O=C(CC1SC(=O)N(c2ccccc2)C1=O)Nc1ccc(Cl)cc1 (stereo not given),-18,-8,5%,7%,3%,-9%
COc1cccc([C@@H]2Oc3ccc(Br)cc3C(=O)[C@H]2OC(=O)Nc2ccc(OC(F)F)cc2)c1,nt,nt,nt,-16%,nt,nt
Cc1cccc(N(C)C(=O)CN(C)S(=O)(=O)c2ccc3[nH]c4c(c3c2)CCCC4)c1,nt,nt,nt,nt,nt,-7%
O=C(N/N=C/C(Cl)=C/c1ccccc1)c1cnccn1,-92*,?,6%,-2%,0%,3%
